From the GenesisPotency data set
Out of some 290,000 compounds screened, about 3,000 (1%) were called active. Rule as the data show it: active = inhibition mostly above about 36% (no sharp cut-off); inactive = mostly below about 34%. Shown is part of a subset that was picked to be rich in actives.

Molecular target: T1, Nucleotide-binding oligomerization domain-containing protein 1, Homo sapiens (UniProt Q9Y239)
T1 sequence (whole entry): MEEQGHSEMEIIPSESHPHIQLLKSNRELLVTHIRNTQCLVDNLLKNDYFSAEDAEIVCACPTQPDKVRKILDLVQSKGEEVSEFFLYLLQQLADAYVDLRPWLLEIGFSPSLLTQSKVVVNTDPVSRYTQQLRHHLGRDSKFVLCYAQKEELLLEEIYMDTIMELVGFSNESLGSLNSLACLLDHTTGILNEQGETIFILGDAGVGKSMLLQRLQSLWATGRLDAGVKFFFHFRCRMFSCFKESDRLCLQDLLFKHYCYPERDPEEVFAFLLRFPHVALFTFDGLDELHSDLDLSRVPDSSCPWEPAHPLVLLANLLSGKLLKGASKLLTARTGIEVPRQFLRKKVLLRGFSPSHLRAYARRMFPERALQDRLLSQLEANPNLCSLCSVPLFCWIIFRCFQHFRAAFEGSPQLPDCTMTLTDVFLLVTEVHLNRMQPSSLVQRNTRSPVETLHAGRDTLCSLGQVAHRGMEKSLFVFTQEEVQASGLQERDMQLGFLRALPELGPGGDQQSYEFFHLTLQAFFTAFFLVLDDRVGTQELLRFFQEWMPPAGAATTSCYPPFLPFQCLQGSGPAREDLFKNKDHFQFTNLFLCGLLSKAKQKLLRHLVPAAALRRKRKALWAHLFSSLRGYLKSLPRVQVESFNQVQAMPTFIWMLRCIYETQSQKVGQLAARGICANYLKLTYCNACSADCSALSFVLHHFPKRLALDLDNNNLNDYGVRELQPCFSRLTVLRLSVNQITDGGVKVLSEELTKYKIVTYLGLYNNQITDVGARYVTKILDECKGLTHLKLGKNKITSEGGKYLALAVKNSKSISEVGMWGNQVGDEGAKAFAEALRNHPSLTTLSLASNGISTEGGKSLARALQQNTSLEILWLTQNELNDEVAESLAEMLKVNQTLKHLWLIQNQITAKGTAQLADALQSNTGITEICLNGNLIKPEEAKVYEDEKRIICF
Test: NOD1 signaling inhibitors, primary screen, cell-based, luminescence, uHTS (AID 1578)

outcome, active:
COc1ccc(NC(=O)/C(Cl)=C(/Cl)S(=O)Cc2ccc(Cl)cc2)cn1 (stereo not drawn)
CCOc1ccc(Nc2nc(N)nc(CCl)n2)cc1
O=C(Nc1nc(-c2ccccc2)cs1)C1CCCN(S(=O)(=O)c2ccccc2)C1 (stereo not drawn)
C(=N\Nc1nc(-c2ccccn2)nc2ccccc12)/c1ccccc1
COc1ccccc1NS(=O)(=O)c1cccc(NC(=O)c2sc3ccccc3c2Cl)c1
O=[N+]([O-])c1ccc(NC(=S)NCCc2ccc(Cl)cc2)cc1
O=C(Nc1nc2ccccc2n1CCOc1ccc(Cl)cc1)c1ccco1
COc1ccc(-c2cc(N)n(S(=O)(=O)c3c(F)c(F)c(F)c(F)c3F)n2)cc1OC
O=C(Nc1ccc(Cl)c(S(=O)(=O)N2CCOCC2)c1)c1ccc(OCC2CCCO2)cc1 (stereo not drawn)
Cc1nnc(SCC(=O)N2CCC(c3noc4ccc(F)cc34)CC2)s1
O=C(N/N=C/c1ccc([N+](=O)[O-])o1)c1ccc2c(c1)OCO2
Cc1scc(C(=O)N/N=C/c2ccc([N+](=O)[O-])o2)c1C
O=C(N/N=C/c1ccc([N+](=O)[O-])o1)c1ccccc1-n1cccc1
O=[N+]([O-])c1ccc(/C=N/N=C/c2ccc([N+](=O)[O-])o2)o1
O=C(N/N=C/c1ccc([N+](=O)[O-])o1)c1ccccc1NS(=O)(=O)c1cccs1
Cc1nn(-c2cccc(Cl)c2)c2nc(C(F)(F)F)[nH]c(=O)c12
Cc1nn(-c2cc(C(F)(F)F)ccc2Cl)c2nc(C(Cl)(Cl)Cl)[nH]c(=O)c12
COc1cccc(N2CCN(c3ncnc4c3cnn4-c3ccc(C)cc3C)CC2)c1
COc1ccc(-c2n(CC(=O)OC3CC(C)CCC3C(C)C)c3ccccc3[n+]2C)cc1.[Cl-] (stereo not drawn)
Cc1csc(SCC(=O)Nc2cccc3nsnc23)n1
Cc1noc(C)c1CSc1nc2ccccc2nc1NS(=O)(=O)c1ccc(Cl)cc1
Cc1[nH]nc2ncc(C(=O)c3ccccc3O)cc12
Clc1ccc(CSc2nnc(-c3ccncc3)o2)cc1
Fc1ccc(CSc2nnc(-c3ccncc3)o2)cc1
O=c1cc(-c2ccccc2Cl)oc2c([N+](=O)[O-])c(O)cc(O)c12
O=C(CSc1nc2nc(-c3cccs3)cc(C(F)(F)F)c2c(=O)[nH]1)Nc1c(F)c(F)c(F)c(F)c1F
CCOc1ccccc1NC(=O)CSc1nc2nc(-c3cccs3)cc(C(F)(F)F)c2c(=O)[nH]1
Cc1ccc(C)c(NC(=O)CSc2nc3nc(-c4cccs4)cc(C(F)(F)F)c3c(=O)[nH]2)c1
O=C(CSc1nc2nc(-c3cccs3)cc(C(F)(F)F)c2c(=O)[nH]1)Nc1ccc(F)c(F)c1
O=c1cc(-c2ccccc2)nc2c(-c3ccccc3)c(C(F)(F)F)[nH]n12
COc1ccc(-c2c(C(F)(F)F)[nH]n3c(=O)cc(-c4ccccc4)nc23)cc1
CC(=O)/C=C/n1c(=S)oc2ccccc21
CC(C)CC(=O)/C=C/n1c(=S)oc2ccccc21
CCOC(=O)N1CCN(C(=O)C2CCCN(Cc3nc(-c4ccc(Cl)cc4)oc3C)C2)CC1 (stereo not drawn)
CC(=O)c1c(C)[nH]c(C(=O)OCC(=O)Nc2sc3c(c2C#N)CCCC3)c1C
Br.CC(=O)Nc1nc(C)c(-c2csc(Nc3ccc(O)cc3)n2)s1
COc1ccccc1Nc1nc(-c2sc(NC(=O)c3ccco3)nc2C)cs1
CC[C@H]1CN2CCc3cc(OC)c(OC)cc3[C@@H]2C[C@@H]1C[C@H]1NCCc2cc(OC)c(OC)cc21.Cl
O=C(NC(=S)N1CCN(c2ccc(C(F)(F)F)cc2[N+](=O)[O-])CC1)c1cccs1
O=C(NC(=S)N1CCN(c2ccc(Cl)cc2[N+](=O)[O-])CC1)c1cccs1
O=C(c1ccc2c(c1)CCN2S(=O)(=O)c1ccccc1)N1CCN(c2ccc(F)cc2)CC1
COc1ccc(C2CC(c3cccs3)=NN2C(=O)CCl)cc1OC (stereo not drawn)
COc1cc(C2CC(c3cccs3)=NN2C(=O)CCl)ccc1OC(F)F (stereo not drawn)
O=C(COc1ccc(C(=O)c2ccccc2)cc1)Nc1cccnc1
Cc1ccc(-n2ncc(Br)c(Br)c2=O)cc1
COc1cc(OC)nc(-n2ncc(Br)c(Br)c2=O)n1
CC(C)c1ccc(/C=C(\c2nc3ccccc3[nH]2)S(=O)(=O)c2ccccc2)cc1
O=S(=O)(/C(=C/c1ccc(C(F)(F)F)cc1)c1nc2ccccc2[nH]1)c1ccccc1
Cc1cccc(/C=C(\c2nc3ccccc3[nH]2)S(=O)(=O)c2ccccc2)c1
Cc1ccc(Cc2cnc(N3C(=N)SC(c4ccccc4)C3=O)s2)cc1 (stereo not drawn)
N=C1SC(c2ccccc2)C(=O)N1c1ncc(Cc2ccccc2Cl)s1 (stereo not drawn)
N=C1SC(c2ccccc2)C(=O)N1c1ncc(Cc2ccccc2)s1 (stereo not drawn)
CCOc1ccc2nc(SCc3ccc(CC(=O)O)cc3)c(C#N)cc2c1
CSc1nc2ccc(NS(=O)(=O)c3ccc4c(c3)OCCO4)cc2s1
Cc1nc2ccc(NS(=O)(=O)c3c(C)c(C)cc(C)c3C)cc2s1
Cc1nc2ccc(NS(=O)(=O)c3ccc4c(c3)OCCO4)cc2s1
O=C(CCl)Nc1cc(SCC(O)CO)cc([N+](=O)[O-])c1 (stereo not drawn)
COC(=O)c1sc(NC(=O)c2cc(-c3ccccc3)nc3ccccc23)c(C#N)c1C
Cc1ccc(S(=O)(=O)c2ncccc2[N+](=O)[O-])cc1
O=C(Nc1nnc(-c2ccc(F)cc2)o1)c1cc(Cl)sc1Cl
CC(=O)c1ccc(N2CCN(C(=S)Nc3ccc(Oc4ccccc4)cc3)CC2)cc1
O=C(N/N=C/c1ccccn1)c1ccc(Cl)c(Cl)c1
O=C(c1cc(COc2cccc3cnccc23)on1)N1CCC(c2ccccc2Cl)C1 (stereo not drawn)
Cn1c(=O)[nH]c(=O)c2c1nc([N+](=O)[O-])n2Cc1ccccc1
CC1Cc2ccccc2N1S(=O)(=O)c1cccc(C(=O)N2CCN(c3ncccn3)CC2)c1 (stereo not drawn)
COc1ccc(Nc2ncnc3ccc(Br)cc23)cc1OC
CN(C)c1ccc(C(=O)Nc2nnc(-c3ccc(Cl)cc3)o2)cc1
O=C(N/N=C/c1ccccn1)c1sc2ccccc2c1Cl
CS(=O)(=O)Nc1ccccc1C(=O)Nc1cc(Cl)cc(Cl)c1
COc1ccc(-n2nc(C#N)c(Cl)cc2=O)cc1
c1ccc(C2=Nn3c(nnc3-c3ccncc3)SC2)cc1
CCOC(=O)c1sc(NC(=O)c2cc(-c3ccccc3)nc3ccccc23)c(C#N)c1C
O=C1CCC2S/C(=C/Nc3ccc(C(F)(F)F)cc3)C(=O)N12 (stereo not drawn)
COc1ccc(-c2cc3nc(CCl)[nH]c(=O)c3s2)cc1
N#C/C(=C\c1ccc(O)c([N+](=O)[O-])c1)c1nc2ccccc2s1
COc1ccc(NC(=O)Cn2nnc(-c3ccccc3NS(=O)(=O)c3ccc(OC)cc3)n2)cc1
Brc1ccc2ncnc(NCc3cccnc3)c2c1
CC1CCCCN1c1ncnc(N)c1[N+](=O)[O-] (stereo not drawn)
Cc1cc(C)cc(NC(=O)CSc2nnc(Cc3cccn3C)n2-c2ccc(F)cc2)c1
C/C(=N\NC(=O)c1cccc2ccccc12)c1ccccn1
Cc1csc2ncnc(N3CCN(S(=O)(=O)c4cccc(C(F)(F)F)c4)CC3)c12
Cc1cc(Br)ccc1NC(=O)CNC(=O)Cn1ncc(Cl)c(Cl)c1=O
O=c1oc2ccc(Br)cc2cc1S(=O)(=O)c1ccc(F)cc1
COc1ccc(CCNc2ncnc3sc(C)cc23)cc1OC.Cl
Cc1ccc(-c2nn(CCC(=O)O)cc2/C=C\C(=O)c2ccc(Br)cc2)cc1
Cn1c(=O)[nH]c(=O)c2c1nc(N1CCC(Cc3ccccc3)CC1)n2Cc1ccccc1
C=C(C)C(=O)O[C@H]1C/C(C)=C\C(=O)/C=C(\C)[C@H](O)[C@@H]2OC(=O)C(=C)[C@@H]21
CCCN(CCC)c1ncnc2nc[nH]c12
O=[N+]([O-])c1ccc(Oc2ccc(F)cc2Br)c2ccncc12
CC(C)(C)OC(=O)NCC(=O)Oc1cc2oc(=O)cc(-c3ccccc3)c2cc1Cl
COc1cccc(Nc2nc(NCCO)c3ccccc3n2)c1.Cl
O=C(NNC(=O)c1ccccc1OCc1ccccc1)c1ccccc1O
COc1cccc(N2CCN(c3ncnc4c3[nH]c3ccc(F)cc34)CC2C)c1 (stereo not drawn)
CCN(c1ccccc1)S(=O)(=O)c1ccc(NC(=S)NC(=O)c2cccs2)cc1
N#CC(c1cccc(Cl)c1)c1ccc2c(C(F)(F)F)cc(C(F)(F)F)nc2n1 (stereo not drawn)
Cc1cc(C(=O)N/N=C/c2cc(Br)ccc2OC(=O)c2ccccc2)n[nH]1
O=C(Nc1ccc([N+](=O)[O-])cc1)Nc1nc(-c2ccc(Cl)s2)cs1
Cc1ccc(Cl)cc1N1CCN(C(=O)c2cc3c(=O)[nH]c4ccccc4c3n2C)CC1
O=C(N/N=C/c1ccc([N+](=O)[O-])s1)c1cccc(Br)c1
O=C(NCc1cccnc1)/C(=C/c1ccc(-c2cccc(Cl)c2)o1)S(=O)(=O)c1ccccc1
CCOc1cc(S(=O)(=O)NCc2ccncc2)ccc1Cl
O=C(Nc1nnc(-c2ccc3c(c2)CCCC3)o1)c1ccccc1
Br.CCCCCCCn1c2c(c(=N)c3c1CCC3)CCCC2
